Source: PubChem BioAssay
Most compounds without a hit are left out; they make up all but 2.6% or so of the library.
S16 viability: cytotoxicity in S16 Pmp22-F2sN Schwann cells; S16 Pmp22-F2sN Schwann cells viability, CellTiter-Glo, 24 h; Potency, µM (series often up to 57.5 µM), most hits filed as cytotoxic; 43,000 compounds, 0.48% hits; AID 1508642; note: nearly all actives have a fitted effect of over 65% in size
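S16 Schwann cells carrying the Pmp22-F2sN reporter, seeded in 1536-well format, were exposed to library compounds for 24 h at 37C. Viability was read as CellTiter-Glo luminescence after 15 min at room temperature.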
mTORC1 inh: reduces mTORC1 signaling in Tsc2 and p53 null MEF cells. 44,000 compounds, 0.78% hits. Potency, µM (highest dose often 38.3 µM), usual class: inhibitors. Tsc2-/- p53-/- MEF, phospho-rpS6 immunofluorescence/PI, 24 h. AID 493208; note: nearly all actives have a fitted effect of over 50% in size
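Plate MEFs (Tsc2-/-, p53-/-, empty vector) in DMEM/10% FBS; after 24 h add compound, incubate 24 h at 37 degree Celsius; fix in PFA/TX-100, block, stain phospho-rpS6 and 10 uM PI; scan at 488 nm; report % positive cells.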
PMP22 txn: modulates PMP22 transcription in S16 Schwann cells | 43,000 compounds, 2% hits | AID 1508649 | Potency, µM (highest dose often 57.5 µM), usual class: inhibitors | S16 Pmp22-F2sN Schwann cells, FLuc/NLuc coincidence luminescence, 24 h; active = clear falling dose curves in both reporters; inconclusive = both reporters move, but less clearly or upward; inactive = either reporter flat; the % is the NLuc reporter signal
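Reporter cells (S16 Pmp22-F2sN, 500–1,000 per well) exposed to compounds for 24 h, 37C, 5% CO2; lysis with FLuc read after 10 min, then Stop&Glo and NLuc read after 10 min.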
OvCa metastasis: inhibitors of ovarian cancer cell adhesion and invasion in omental model; SKOV3ip1-GFP adhesion/invasion on 3D omental model, fluorescence; Potency, µM (titrated, usually from 45.8 µM), actives largely listed as inhibitors; 46,000 compounds, 0.1% hits; AID 1963576; note: nearly all actives have a fitted effect of over 65% in size
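Primary human omental fibroblast/mesothelial 3D culture pre-formed 48 h. SKOV3ip1-GFP cells added with compounds (0.36-46 umol/L), incubated 2 h RT/16 h 37 C, fixed; GFP cells quantified at 488/509 nm.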
NLuc saturating: inhibits NanoLuc at saturating substrate, PMP22 counter-screen; shares compounds with PMP22 txn; Secreted NLuc enzyme (filtered S16 cell medium), Nano-Glo luminescence; Potency, µM (series often up to 57.5 µM), most hits filed as inhibitors; 690 compounds, 4% hits
NLuc Km counter: inhibits NanoLuc under Km conditions, PMP22 counter-screen. shares compounds with PMP22 txn. secreted NLuc enzyme, coelenterazine luminescence, Km conditions. Potency, µM (doses to about 57.5 µM), actives largely listed as inhibitors. 690 compounds, 5% hits
FLuc ctr PMP22: counter-screen for PMP22 expression modulators: firefly luciferase inhibition; shares compounds with PMP22 txn; purified P. pyralis FLuc, luminescence, 10 min; Potency, µM (series often up to 57.5 µM), usual class: inhibitors; 690 tested, under 10 active; AID 1508640
Target sequence (P08659 whole entry, looked up): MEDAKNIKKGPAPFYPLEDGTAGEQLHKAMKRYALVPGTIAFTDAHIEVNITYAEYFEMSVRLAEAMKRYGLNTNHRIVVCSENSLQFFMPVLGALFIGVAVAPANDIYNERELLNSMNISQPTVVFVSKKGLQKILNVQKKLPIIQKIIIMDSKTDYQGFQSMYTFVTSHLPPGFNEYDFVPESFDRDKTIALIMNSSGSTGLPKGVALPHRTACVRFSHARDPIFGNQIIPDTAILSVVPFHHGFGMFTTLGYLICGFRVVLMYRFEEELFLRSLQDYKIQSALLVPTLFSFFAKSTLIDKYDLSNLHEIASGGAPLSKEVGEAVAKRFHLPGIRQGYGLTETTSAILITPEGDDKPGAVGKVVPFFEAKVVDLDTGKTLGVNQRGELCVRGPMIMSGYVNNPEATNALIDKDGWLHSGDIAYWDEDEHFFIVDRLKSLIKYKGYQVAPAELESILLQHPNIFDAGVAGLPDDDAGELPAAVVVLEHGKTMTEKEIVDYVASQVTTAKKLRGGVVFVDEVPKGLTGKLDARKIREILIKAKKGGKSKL
S16 viab conf: confirmation of cytotoxicity in S16 Pmp22-F2sN Schwann cells (luciferase reporters placed in the Pmp22 gene). shares compounds with PMP22 txn. S16 Schwann cells viability, CellTiter-Glo ATP luminescence, 24 h. Potency, µM (top dose mostly 57.5 µM), usual class: cytotoxic. 690 compounds, 7% hits
PMP22 txn conf: confirmation of modulators of PMP22 gene transcription in S16 cells; Potency, µM (titrated, usually from 57.5 µM), hits mostly inhibitors; S16 Schwann cells Pmp22-F2sN, dual luciferase, 24 h; shares compounds with PMP22 txn; 690 compounds, 22% hits; AID 1508646; active = clear falling dose curves in both reporters; inconclusive = both reporters move, but less clearly or upward; inactive = either reporter flat; the % is the FLuc reporter signal
Each line names hits and unclear results; the compound was inactive in the other large screens (follow-up assays come after a bar, where shown). Unless noted, calls come from the whole dose curve; as a rule, active = well fitted curve in the direction sought with a large enough effect; inconclusive = small, poorly fitted or top-dose-only effect, or another doubt; inactive = no such curve, though single readings can be large; an effect the other way counts as inactive or inconclusive.

CCN1C[C@H](C)n2c(c(O)c3c(=O)n(Cc4ccc(F)c(Cl)c4)nc(C(=O)NC)c32)C1=O	none (no result: S16 viability, mTORC1 inh, PMP22 txn)
Cc1[nH]c2ccccc2c1C1(O)C(=O)N(Cc2ccc(Cl)cc2)c2ccccc21 (stereo not drawn)	S16 viability inconclusive, mTORC1 inh inconclusive, PMP22 txn inconclusive
CCc1ccc(CNC(=O)CSc2c3c(nc4ccc(Cl)cc24)CCCC3)cc1	PMP22 txn 6.2µM | NLuc saturating inactive | NLuc Km counter inconclusive | FLuc ctr PMP22 inactive | S16 viab conf inactive | PMP22 txn conf inconclusive
CCC(Sc1nncn2c1cc1occc12)C(=O)Nc1ccc(C)c(Cl)c1 (stereo not drawn)	S16 viability inconclusive, PMP22 txn 17µM | NLuc saturating inconclusive | NLuc Km counter inconclusive | FLuc ctr PMP22 inactive | S16 viab conf inactive | PMP22 txn conf inconclusive
CNc1nc(-c2ccc3c(N)n[nH]c3c2)cc(N2C[C@@H](C(=O)NC3CCCCC3)CC[C@@H]2C)n1	none (no result: S16 viability, mTORC1 inh, PMP22 txn)
O=C(NCCc1ccccc1Cl)C1CCN(c2nc3ccccc3nc2C(F)(F)F)CC1	S16 viability inconclusive, PMP22 txn 9.5µM | NLuc saturating inactive | NLuc Km counter inactive | FLuc ctr PMP22 inactive | S16 viab conf inactive | PMP22 txn conf inactive
O=C(CSc1nncn2c1cc1occc12)Nc1ccc(F)c(Cl)c1	none
Cc1ccc(CNC(=O)Cn2c(=O)n(Cc3ccccc3)c(=O)c3sc4ccccc4c32)cc1	PMP22 txn 13µM | NLuc saturating inactive | NLuc Km counter inactive | FLuc ctr PMP22 inactive | S16 viab conf inactive | PMP22 txn conf 19µM
Cc1c(C(=O)Nc2ccc(N3C[C@@H](C)O[C@@H](C)C3)nc2)cccc1-c1ccc(OC(F)(F)F)cc1	none (no result: S16 viability, mTORC1 inh, PMP22 txn)
COc1cccc(-n2c(=O)c3sc4ccccc4c3n(CC(=O)Nc3cccc(Cl)c3)c2=O)c1	none
Cc1cc2c(F)c(Oc3ncnn4cc(OC[C@@H](C)O)c(C)c34)ccc2[nH]1	none (no result: S16 viability, mTORC1 inh, PMP22 txn)
O=C(Cn1cc(C(=O)C2CCCCC2)c2ccccc21)Nc1ccccc1Cl	PMP22 txn 9.5µM | NLuc saturating inactive | NLuc Km counter inactive | FLuc ctr PMP22 inactive | S16 viab conf inactive | PMP22 txn conf inconclusive
Cc1ccc(NC(=O)N2CCN(c3ccc(Cl)c(Cl)c3)CC2)cc1	PMP22 txn inconclusive
COc1ccc(C(C)=O)cc1CSc1nc(Nc2ccc(F)c(F)c2)c2ccccc2n1	PMP22 txn 18µM | NLuc saturating inconclusive | NLuc Km counter inconclusive | FLuc ctr PMP22 inactive | S16 viab conf inactive | PMP22 txn conf inconclusive
Cc1ccccc1CNC(=O)C1CCCN(c2nnc(-n3c(C)ccc3C)s2)C1 (stereo not drawn)	S16 viability inconclusive, PMP22 txn 16µM | NLuc saturating inactive | NLuc Km counter inconclusive | FLuc ctr PMP22 inactive | S16 viab conf inactive | PMP22 txn conf inactive
Cc1c(Cl)cccc1NC(=O)Cn1c(=O)n(Cc2ccco2)c(=O)c2sc3ccccc3c21	PMP22 txn 13µM | NLuc saturating inactive | NLuc Km counter inactive | FLuc ctr PMP22 inactive | S16 viab conf inactive | PMP22 txn conf 15µM
